This is a sample that favours compounds with a hit; in the whole collection about 3.4% have one here.
GPR151 ag = activates the human receptor GPR151; activation, % at 11.2 µM; PathHunter beta-arrestin GPR151 cells, luminescence; Q8TDV0; 650,000 tested, 1% active; in the data active = activation above about 4.9%;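 also: 0% = median of compound wells and 100% = cells with positive control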
MITF inh = inhibitors of human MITF; O75030; AlphaScreen MITF homodimerization, bead proximity signal; inhibition, % at 2.6 µM; 650,000 tested, 0.91% active; in the data active = inhibition above about 50%;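 also: 0% = vehicle wells with protein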
TEAD-YAP inh = TEAD-YAP interaction inhibition. inhibition, % at 9.12 µM. HEK-TIYL cells, TEAD-Gal4/YAP UAS-luciferase luminescence. 640,000 tested, 1.4% active; in the data active = inhibition above about 32%;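 also: 0% = median of test compound wells and 100% = reference inhibitor wells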
FBW7 activator = human FBW7 E3 ligase activation, primary screen; Q969H0; AlphaScreen FBW7–phospho-cyclin E peptide binding, activator screen; normalized activity (activation), % at 26.1 µM; 650,000 tested, 0.13% active; AID 1259310; in the data active = normalized activity above about 1.9%;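 also: purified mutant Fbw7 with reduced substrate affinity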
Target sequence (Q969H0 whole entry, looked up): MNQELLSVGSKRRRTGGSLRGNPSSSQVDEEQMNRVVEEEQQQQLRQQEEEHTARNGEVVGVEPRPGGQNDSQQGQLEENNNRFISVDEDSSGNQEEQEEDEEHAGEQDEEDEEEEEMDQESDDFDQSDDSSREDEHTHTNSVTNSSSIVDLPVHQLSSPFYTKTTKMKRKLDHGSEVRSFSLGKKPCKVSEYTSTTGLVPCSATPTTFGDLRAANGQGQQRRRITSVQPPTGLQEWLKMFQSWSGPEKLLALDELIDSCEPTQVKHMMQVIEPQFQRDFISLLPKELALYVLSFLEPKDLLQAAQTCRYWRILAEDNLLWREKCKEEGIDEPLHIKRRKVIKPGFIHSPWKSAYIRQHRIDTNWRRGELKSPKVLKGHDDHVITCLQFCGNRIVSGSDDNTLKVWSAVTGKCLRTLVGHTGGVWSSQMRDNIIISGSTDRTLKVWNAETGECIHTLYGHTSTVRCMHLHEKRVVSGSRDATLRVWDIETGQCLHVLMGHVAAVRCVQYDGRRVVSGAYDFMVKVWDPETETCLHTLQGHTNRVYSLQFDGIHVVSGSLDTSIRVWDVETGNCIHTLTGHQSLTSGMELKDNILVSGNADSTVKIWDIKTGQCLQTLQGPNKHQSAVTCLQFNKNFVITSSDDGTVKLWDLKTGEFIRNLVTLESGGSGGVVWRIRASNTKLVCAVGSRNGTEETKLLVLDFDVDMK
GPR151 conf act = confirmation of human GPR151 activators; shares compounds with GPR151 ag; GPR151 PathHunter beta-arrestin cells, luminescence, 90 min; % of EA-reagent control over plate median; activation, % at 11.2 µM; 6,700 tested, under 10 active;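 active = mean percent activation across replicates above the confirmation screen cutoff of 4.91%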
GPR119 ag = counter-screen for GPR151 activators: effect on human GPR119; shares compounds with GPR151 ag; activation, % at 11.2 µM; AID 1508611; GPR119 PathHunter beta-arrestin cells, luminescence, 90 min; 0 = compound-well median, 100 = enzyme-acceptor control; 6,700 tested, 0.3% active;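 active = mean percent activation in the counterscreen above 29.09%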;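 also: counterscreen on off-target GPR119 to flag nonselective hits from the GPR151 activator screen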
* marks the source's active call; other numbers are inactive results; / = no result shown.

SMILES	GPR151 ag	MITF inh	TEAD-YAP inh	FBW7 activator	GPR151 conf act	GPR119 ag
O=C(Nc1nc(C(=O)N2CCN(Cc3ccccc3)CC2)cs1)c1ccc(Cl)cc1	1.1	6.0	21.9	0.3	/	/
O=[N+]([O-])c1cccc(CN2CCCCCC2)c1	-0.2	4.3	1.2	-0.2	/	/
COc1ccc(OCC(=O)N2c3ccccc3Sc3ccc(Cl)cc32)cc1	1.1	-0.2	-5.7	-0.1	/	/
O=C(CC(=O)N/N=C/c1c(F)cccc1Cl)NCCc1ccccc1	5.6*	-5.0	-0.3	0.0	0.6	-0.4
Cc1ccc(CN2C(=O)CCC2CCNCCOc2ccc(F)cc2)cc1F (configuration not stated)	1.3	43.0	7.0	-0.1	/	/
CCC(Nc1c([N+](=O)[O-])cc(C(F)(F)F)cc1[N+](=O)[O-])C(=O)O (configuration not stated)	6.0*	-3.6	3.6	0.0	-0.1	6.9
Cc1ccnc(NC(=O)C2(c3cccs3)CCOCC2)c1	5.3*	-6.9	19.7	0.0	-1.2	-4.7
CS(=O)(=O)N(CC(=O)O)c1cc(C(F)(F)F)ccc1Cl	6.3*	3.2	5.6	-0.1	-0.8	-10.5
Cn1c(=O)c2c(nc(NN)n2Cc2ccccc2)n(C)c1=O	6.8*	6.0	2.6	-0.1	-0.6	-6.7
Cn1ccnc1SCc1cc(=O)c(OC(=O)c2cc(Cl)ccc2Cl)co1	-0.5	13.1	6.0	-0.6	/	/
CCCCC1CCC(C(=O)OCC(=O)c2ccc(-c3ccc(Br)cc3)cc2)CC1 (configuration not stated)	6.6*	3.9	9.2	0.0	-0.2	-4.1
COCCNC(=O)C1C2C=CC3(CN(Cc4ccc(C)cc4)C(=O)C13)O2 (configuration not stated)	13.6*	-2.9	-1.2	0.1	1.0	10.6
Cc1cccc(-n2ncc3c(NCCc4ccc(Cl)cc4)ncnc32)c1	1.4	6.8	-10.5	0.0	/	/
Cn1ccsc1=NC(=O)C1COc2ccccc2O1 (configuration not stated)	-4.6	5.3	-17.0	0.0	/	/
O=CN1CCn2c3c(c(=O)c4cc(C5CCCCC5)ccc42)CCC31 (configuration not stated)	7.3*	11.4	-13.5	-0.2	-0.3	-5.5
O=C(c1ccc(NS(=O)(=O)c2ccccc2)cc1)N1CCCC1	7.2*	-12.5	-1.9	-0.1	1.0	10.9
CC(C)C12CN3CC(C(C)C)(CN(C1)C3c1ccccc1Cl)C2=O (configuration not stated)	-0.1	4.1	-6.2	-0.1	/	/
COc1cc(N(C)C)c([N+](=O)[O-])cc1C(=O)NCCN1CCN(c2ccccc2)CC1	5.8*	8.3	2.7	0.5	0.6	-1.1
CCOc1cc(C2C(C(=O)N3CCCCC3)=C(C)NC3=C2C(=O)CC(C)(C)C3)cc(Br)c1OCC (configuration not stated)	1.2	3.1	-3.0	0.2	/	/
COc1ccccc1C(=O)Nc1ccc2nc(N3CCN(c4ncccn4)CC3)cc(C)c2c1	-0.1	-6.8	25.1	0.1	/	/
CN1C(=O)[C@H]2CN(C(=O)c3ccc(Cl)cc3)CCN2C(=O)[C@@H]1CO	-0.5	15.0	-0.6	0.0	/	/
Cc1ccc(C2C3=C(CC(C)(C)CC3=O)Nc3n[nH]c(C)c32)cc1 (configuration not stated)	8.4*	5.7	8.6	0.1	-0.2	0.0
Cc1ccc(CN2CCN(C/C=C/c3ccc(F)cc3)CC2CCO)o1 (configuration not stated)	12.6*	12.4	4.7	0.1	-0.1	-4.6
CC(C)[C@@H](CO)Nc1ccc2ncc(-c3ccccc3)n2n1	0.9	3.7	27.9	0.7	/	/
C=CCOc1ccc(C(=O)NCCC)cc1	-0.9	-11.1	7.2	0.2	/	/
SMILES	GPR151 ag	MITF inh	TEAD-YAP inh	FBW7 activator	GPR151 conf act	GPR119 ag
CN(C)C1NC(=O)c2cc(-c3ccccc3)sc2N1 (configuration not stated)	7.0*	-10.0	-9.3	0.0	-1.2	-0.3
CCC(=O)N(CCCN(C)C)c1nc(-c2ccc(Cl)cc2)cs1	6.0*	-9.2	-3.4	-0.1	1.2	10.4
O=C(CSc1nnc2scc(-c3ccccc3)n12)N1CCCCCC1	-2.3	21.3	-3.1	0.8	/	/
CCN1CCN(c2ncnc3sc(C(=O)Nc4ccc(F)cc4)c(C)c23)CC1	5.2*	2.6	-1.0	-0.1	-0.4	6.2
Cc1cc(NC(=O)CN2CCOCC2)c2ccccc2n1	1.3	-4.9	-3.4	0.0	/	/
O=[N+]([O-])C1=C(Nc2ccc(Cl)c(Cl)c2)CS(=O)(=O)C1	-0.5	-4.7	4.5	-0.1	/	/
O=[N+]([O-])c1ccccc1CN1CCCCCC1	0.8	39.0	6.4	-0.2	/	/
O=C1CCCN1CCCNc1cc(N2CCC(N3CCOCC3)CC2)ncn1	8.5*	-0.1	7.4	0.1	-1.3	-14.3
CCOc1ccc(-n2nnnc2CN2CCN(C(=O)Nc3ccc(F)cc3)CC2)cc1	1.9	0.7	6.2	-0.2	/	/
O=C(/C=C/c1cccc2ccccc12)NCc1ccccc1	5.0*	15.3	-7.4	0.2	-0.6	-8.3
O=C(O)CC1NC(=O)c2ccc(Br)cc21 (configuration not stated)	18.0*	15.1	4.1	0.5	-0.4	-8.6
O=C(C1CCN(C2CCN(Cc3ccc4c(c3)OCCO4)CC2)CC1)N1CCCC1	-0.6	-13.5	3.7	0.0	/	/
O=C(OCc1ccccc1F)c1cc(Br)ccc1O	4.1	-6.1	-8.3	-0.1	/	/
COc1cc(Cl)c(S(=O)(=O)N2CCN(Cc3ccccc3)CC2)cc1Cl	6.5*	10.7	4.8	0.1	-0.4	-16.8
COc1ccc(NC(=O)C(=O)NCCN2CCN(C(=O)c3c(F)cccc3F)CC2)cc1	5.8*	11.3	3.6	0.4	0.2	12.2
CCOC(=O)C1=C(c2ccccc2)N=c2s/c(=C\c3ccc(-c4cccc(C(=O)OCC)c4)o3)c(=O)n2C1c1ccc(Cl)cc1 (configuration not stated)	0.7	10.3	11.1	0.4	/	/
COc1cc2nc(Nc3ccncc3)nc(Nc3ccc(N4CCOCC4)cc3)c2cc1OC	6.6*	17.9	-7.1	-0.2	-0.3	-2.5
O=C(O)Cc1sc(NCc2ccco2)nc1-c1cccs1	1.4	18.0	0.3	0.4	/	/
CCN(CC)CCOC(=O)c1ccc(NC(=O)CNC(=O)C2CCCCC2)cc1	5.9*	9.6	9.8	-0.1	-0.2	-8.3
Cc1ccc(NC(=O)CO/N=C(\N)c2nonc2N)cc1	5.9*	8.5	6.5	0.1	0.7	-6.3
CCOC(=O)c1c(C)oc2c1c1c(c3ccccc32)OCN(C(C)c2ccccc2)C1 (configuration not stated)	-1.0	-1.9	-98.0	-0.5	/	/
COc1cc(C)c(C)cc1S(=O)(=O)NC1CCCCC1C (configuration not stated)	8.8*	5.0	1.7	-0.1	0.2	7.9
CC(C)(C)Nc1nc(-c2cccc(Br)c2)cs1	7.5*	-4.3	-21.3	0.0	0.8	-8.9
CC(=O)NC1=NC(=O)/C(=C\c2ccccc2OCc2ccc(Cl)cc2Cl)S1	0.1	3.6	7.8	0.2	/	/
CCOC(=O)CCCN(Cc1ccc(Cl)cc1Cl)S(=O)(=O)c1ccc(F)c(C)c1	5.0*	15.2	11.6	0.5	0.0	-14.3
Cc1ccccc1NCC(=O)N/N=C\c1cc(Br)cc(Cl)c1O	9.2*	10.0	21.6	-0.1	-0.9	-8.5
